Test results taken from article PMC11006913.
Positions count from the first letter of the chain named.

Assays:
Assay in all cases: PBM; 200 nM protein, PBS
Conditions in all cases: dsDNA, one strand shown
[1] = target: SHOX (Homo sapiens, UniProt O15266 103-189)
[2] = target: HOXB9 (Homo sapiens, UniProt P17482 171-250, T197M)
[3] = target: HOXC10 (Homo sapiens, UniProt Q9NYD6 254-340)
[4] = target: HOXB9 (Homo sapiens, UniProt P17482 171-250)
[5] = target: SHOX (Homo sapiens, UniProt O15266 103-189, R173C)
[6] = target: HOXC10 (Homo sapiens, UniProt Q9NYD6 254-340, K271E)
[7] = target: HOXB9 (Homo sapiens, UniProt P17482 171-250, R186Q)
[8] = target: T1, SIX6 (Homo sapiens, UniProt O95475 114-200, L167I)
T1 sequence: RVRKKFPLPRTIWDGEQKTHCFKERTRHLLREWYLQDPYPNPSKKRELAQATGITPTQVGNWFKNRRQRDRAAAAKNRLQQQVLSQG

[9] = target: T2, SIX6 (Homo sapiens, UniProt O95475 114-200, L143V)
T2 sequence: T1 sequence with L30V, I54L

[10] = target: T3, SIX6 (Homo sapiens, UniProt O95475 114-200, H141N)
T3 sequence: T1 sequence with H28N, I54L

[11] = target: T4, SIX6 (Homo sapiens, UniProt O95475 114-200, T165P)
T4 sequence: T1 sequence with T52P, I54L

[12] = target: T5, SIX6 (Homo sapiens, UniProt O95475 114-200, L167M)
T5 sequence: T1 sequence with I54M

[13] = target: T6, SIX6 (Homo sapiens, UniProt O95475 114-200, L143M)
T6 sequence: T1 sequence with L30M, I54L

[14] = target: T7, SIX6 (Homo sapiens, UniProt O95475 114-200, L143I)
T7 sequence: T1 sequence with L30I, I54L

[15] = target: T8, SIX6 (Homo sapiens, UniProt O95475 114-200, T165G)
T8 sequence: T1 sequence with T52G, I54L

[16] = target: HOXA2 (Homo sapiens, UniProt O43364 129-215, R185T)
[17] = target: T9, SIX6 (Homo sapiens, UniProt O95475 114-200, T139Q)
T9 sequence: T1 sequence with T26Q, I54L

[18] = target: MSX2 (Homo sapiens, UniProt P35548 130-214, R199I)
[19] = target: T10, SIX6 (Homo sapiens, UniProt O95475 114-200, T165A)
T10 sequence: T1 sequence with T52A, I54L

[20] = target: HOXA2 (Homo sapiens, UniProt O43364 129-215, R185K)
[21] = target: MSX2 (Homo sapiens, UniProt P35548 130-214)
[22] = target: T11, SIX6 (Homo sapiens, UniProt O95475 114-200, L167V)
T11 sequence: T1 sequence with I54V

[23] = target: T12, SIX6 (Homo sapiens, UniProt O95475 114-200)
T12 sequence: T1 sequence with I54L

[24] = target: T13, SIX6 (Homo sapiens, UniProt O95475 114-200, T165I)
T13 sequence: T1 sequence with T52I, I54L

[25] = target: MSX2 (Homo sapiens, UniProt P35548 130-214, F161Y)
[26] = target: HOXA2 (Homo sapiens, UniProt O43364 129-215, Y150S)
[27] = target: HOXA2 (Homo sapiens, UniProt O43364 129-215)
[28] = target: NKX3-2 (Homo sapiens, UniProt P78367 192-278, P234S)
[29] = target: NKX3-2 (Homo sapiens, UniProt P78367 192-278)
[30] = target: T14, VENTX (Homo sapiens, UniProt O95231 78-163, R121Q)
T14 sequence: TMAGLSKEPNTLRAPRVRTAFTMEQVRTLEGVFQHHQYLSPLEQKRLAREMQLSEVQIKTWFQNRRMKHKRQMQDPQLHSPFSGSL

[31] = target: T15, VENTX (Homo sapiens, UniProt O95231 78-163)
T15 sequence: T14 sequence with Q44R

[32] = target: ALX4 (Homo sapiens, UniProt Q9H161 200-286)
[33] = target: T16, VENTX (Homo sapiens, UniProt O95231 78-163, Y115F)
T16 sequence: T14 sequence with Y38F, Q44R

[34] = target: ALX4 (Homo sapiens, UniProt Q9H161 200-286, Q225E)
[35] = target: HOXA4 (Homo sapiens, UniProt Q00056 201-287, W262R)
[36] = target: HOXA4 (Homo sapiens, UniProt Q00056 201-287, R217L)
[37] = target: HOXA4 (Homo sapiens, UniProt Q00056 201-287)
[38] = target: HOXA4 (Homo sapiens, UniProt Q00056 201-287, W262F)
[39] = target: HOXC9 (Homo sapiens, UniProt P31274 178-260, K195R)
[40] = target: HOXC9 (Homo sapiens, UniProt P31274 178-260)
[41] = target: HOXC9 (Homo sapiens, UniProt P31274 178-260, R193K)
[42] = target: HOXC9 (Homo sapiens, UniProt P31274 178-260, R222W)
[43] = target: CRX (Homo sapiens, UniProt O43186 26-111)
[44] = target: CRX (Homo sapiens, UniProt O43186 26-111, E42D)
[45] = target: PITX2 (Homo sapiens, UniProt Q99697 72-157)
[46] = target: CRX (Homo sapiens, UniProt O43186 26-111, R41L)
[47] = target: HOXB6 (Homo sapiens, UniProt P17509 132-218, K202E)
[48] = target: HOXB6 (Homo sapiens, UniProt P17509 132-218)
Sequence of HOXB6 (Homo sapiens, UniProt P17509 132-218) (P17509 132-218): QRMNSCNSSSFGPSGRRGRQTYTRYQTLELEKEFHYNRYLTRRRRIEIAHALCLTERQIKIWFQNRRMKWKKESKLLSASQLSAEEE

Sequence of SHOX (Homo sapiens, UniProt O15266 103-189) (O15266 103-189): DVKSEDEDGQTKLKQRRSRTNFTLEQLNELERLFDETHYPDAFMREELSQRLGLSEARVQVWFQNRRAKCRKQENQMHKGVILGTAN
Sequence of SHOX (Homo sapiens, UniProt O15266 103-189, R173C) (O15266 103-189 R173C): as the sequence (O15266 103-189) above, with R71C counted along it
Sequence of HOXB9 (Homo sapiens, UniProt P17482 171-250, R186Q) (P17482 171-250 R186Q): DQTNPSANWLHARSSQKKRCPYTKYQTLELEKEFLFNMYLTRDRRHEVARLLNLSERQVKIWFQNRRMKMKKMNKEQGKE
Sequence of HOXB9 (Homo sapiens, UniProt P17482 171-250) (P17482 171-250): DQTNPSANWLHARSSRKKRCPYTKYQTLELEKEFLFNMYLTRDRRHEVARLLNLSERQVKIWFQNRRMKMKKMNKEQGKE
Sequence of HOXA4 (Homo sapiens, UniProt Q00056 201-287, R217L) (Q00056 201-287 R217L): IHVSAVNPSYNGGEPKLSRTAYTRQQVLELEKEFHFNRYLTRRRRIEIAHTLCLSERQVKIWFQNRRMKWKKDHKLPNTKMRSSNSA
Sequence of HOXA4 (Homo sapiens, UniProt Q00056 201-287, W262R) (Q00056 201-287 W262R): as the sequence (Q00056 201-287 R217L) above, with L17R, W62R counted along it
Sequence of HOXA4 (Homo sapiens, UniProt Q00056 201-287) (Q00056 201-287): as the sequence (Q00056 201-287 R217L) above, with L17R counted along it
Sequence of HOXB9 (Homo sapiens, UniProt P17482 171-250, T197M) (P17482 171-250 T197M): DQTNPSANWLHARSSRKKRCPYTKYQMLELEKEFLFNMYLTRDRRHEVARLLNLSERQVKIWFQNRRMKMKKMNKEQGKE
Sequence of HOXA4 (Homo sapiens, UniProt Q00056 201-287, W262F) (Q00056 201-287 W262F): as the sequence (Q00056 201-287 R217L) above, with L17R, W62F counted along it
Sequence of HOXA2 (Homo sapiens, UniProt O43364 129-215) (O43364 129-215): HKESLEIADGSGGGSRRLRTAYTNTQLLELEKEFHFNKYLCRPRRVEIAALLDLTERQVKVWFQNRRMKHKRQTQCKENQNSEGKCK
Sequence of HOXA2 (Homo sapiens, UniProt O43364 129-215, R185T) (O43364 129-215 R185T): as the sequence (O43364 129-215) above, with R57T counted along it
Sequence of MSX2 (Homo sapiens, UniProt P35548 130-214) (P35548 130-214): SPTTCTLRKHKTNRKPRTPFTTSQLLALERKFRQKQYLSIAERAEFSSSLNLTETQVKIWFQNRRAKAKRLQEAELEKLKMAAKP
Sequence of HOXB6 (Homo sapiens, UniProt P17509 132-218, K202E) (P17509 132-218 K202E): as the sequence (P17509 132-218) above, with K71E counted along it
Sequence of MSX2 (Homo sapiens, UniProt P35548 130-214, R199I) (P35548 130-214 R199I): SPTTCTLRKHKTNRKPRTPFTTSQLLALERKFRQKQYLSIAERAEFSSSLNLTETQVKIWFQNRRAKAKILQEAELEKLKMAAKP
Sequence of ALX4 (Homo sapiens, UniProt Q9H161 200-286) (Q9H161 200-286): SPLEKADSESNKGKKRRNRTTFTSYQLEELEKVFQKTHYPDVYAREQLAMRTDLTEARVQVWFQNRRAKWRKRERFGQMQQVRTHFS
Sequence of CRX (Homo sapiens, UniProt O43186 26-111, E42D) (O43186 26-111 E42D): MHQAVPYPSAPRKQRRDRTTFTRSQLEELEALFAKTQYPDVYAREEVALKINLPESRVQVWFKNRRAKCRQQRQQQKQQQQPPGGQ
Sequence of HOXC9 (Homo sapiens, UniProt P31274 178-260, R193K) (P31274 178-260 R193K): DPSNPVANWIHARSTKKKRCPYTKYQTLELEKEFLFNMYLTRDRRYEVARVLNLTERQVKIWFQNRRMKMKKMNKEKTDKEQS
Sequence of CRX (Homo sapiens, UniProt O43186 26-111) (O43186 26-111): as the sequence (O43186 26-111 E42D) above, with D17E counted along it
Sequence of HOXC9 (Homo sapiens, UniProt P31274 178-260, K195R) (P31274 178-260 K195R): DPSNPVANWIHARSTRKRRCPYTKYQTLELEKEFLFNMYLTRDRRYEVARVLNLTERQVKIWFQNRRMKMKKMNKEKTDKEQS
Sequence of HOXA2 (Homo sapiens, UniProt O43364 129-215, R185K) (O43364 129-215 R185K): as the sequence (O43364 129-215) above, with R57K counted along it
Sequence of CRX (Homo sapiens, UniProt O43186 26-111, R41L) (O43186 26-111 R41L): as the sequence (O43186 26-111 E42D) above, with R16L, D17E counted along it
Sequence of HOXC10 (Homo sapiens, UniProt Q9NYD6 254-340, K271E) (Q9NYD6 254-340 K271E): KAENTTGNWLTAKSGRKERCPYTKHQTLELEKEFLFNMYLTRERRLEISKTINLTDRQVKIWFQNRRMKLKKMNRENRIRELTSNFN
Sequence of ALX4 (Homo sapiens, UniProt Q9H161 200-286, Q225E) (Q9H161 200-286 Q225E): as the sequence (Q9H161 200-286) above, with Q26E counted along it
Sequence of HOXA2 (Homo sapiens, UniProt O43364 129-215, Y150S) (O43364 129-215 Y150S): as the sequence (O43364 129-215) above, with Y22S counted along it
Sequence of NKX3-2 (Homo sapiens, UniProt P78367 192-278) (P78367 192-278): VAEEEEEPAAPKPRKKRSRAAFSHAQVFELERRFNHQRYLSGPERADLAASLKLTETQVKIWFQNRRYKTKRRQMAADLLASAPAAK
Sequence of HOXC10 (Homo sapiens, UniProt Q9NYD6 254-340) (Q9NYD6 254-340): as the sequence (Q9NYD6 254-340 K271E) above, with E18K counted along it
Sequence of HOXC9 (Homo sapiens, UniProt P31274 178-260, R222W) (P31274 178-260 R222W): as the sequence (P31274 178-260 R193K) above, with K16R, R45W counted along it
Sequence of HOXC9 (Homo sapiens, UniProt P31274 178-260) (P31274 178-260): as the sequence (P31274 178-260 R193K) above, with K16R counted along it
Sequence of MSX2 (Homo sapiens, UniProt P35548 130-214, F161Y) (P35548 130-214 F161Y): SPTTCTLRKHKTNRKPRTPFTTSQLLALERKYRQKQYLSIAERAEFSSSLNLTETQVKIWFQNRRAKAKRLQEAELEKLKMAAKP
Sequence of NKX3-2 (Homo sapiens, UniProt P78367 192-278, P234S) (P78367 192-278 P234S): as the sequence (P78367 192-278) above, with P43S counted along it

CGCTGACC
binding signal [1]: 7.27 upbm affinity estimate (log intensity, higher = more binding, comparable within an allelic series)
binding signal [2]: 8.61 upbm affinity estimate (log intensity, higher = more binding, comparable within an allelic series)
binding signal [3]: 10.1 upbm affinity estimate (log intensity, higher = more binding, comparable within an allelic series)
binding signal [4]: 8.64 upbm affinity estimate (log intensity, higher = more binding, comparable within an allelic series)
binding signal [5]: 7.24 upbm affinity estimate (log intensity, higher = more binding, comparable within an allelic series)
binding signal [6]: 10.1 upbm affinity estimate (log intensity, higher = more binding, comparable within an allelic series)
binding signal [7]: 8.66 upbm affinity estimate (log intensity, higher = more binding, comparable within an allelic series)

GGAGCGGA
binding signal [1]: 7.25 upbm affinity estimate (log intensity, higher = more binding, comparable within an allelic series)
binding signal [8]: 9.19 upbm affinity estimate (log intensity, higher = more binding, comparable within an allelic series)
binding signal [9]: 8.94 upbm affinity estimate (log intensity, higher = more binding, comparable within an allelic series)
binding signal [10]: 9.15 upbm affinity estimate (log intensity, higher = more binding, comparable within an allelic series)
binding signal [11]: 8.85 upbm affinity estimate (log intensity, higher = more binding, comparable within an allelic series)
binding signal [12]: 9.13 upbm affinity estimate (log intensity, higher = more binding, comparable within an allelic series)
binding signal [13]: 9.14 upbm affinity estimate (log intensity, higher = more binding, comparable within an allelic series)
binding signal [14]: 9.05 upbm affinity estimate (log intensity, higher = more binding, comparable within an allelic series)
binding signal [15]: 9.13 upbm affinity estimate (log intensity, higher = more binding, comparable within an allelic series)
binding signal [16]: 7.31 upbm affinity estimate (log intensity, higher = more binding, comparable within an allelic series)
binding signal [17]: 9.15 upbm affinity estimate (log intensity, higher = more binding, comparable within an allelic series)
binding signal [18]: 9.51 upbm affinity estimate (log intensity, higher = more binding, comparable within an allelic series)
binding signal [19]: 9.08 upbm affinity estimate (log intensity, higher = more binding, comparable within an allelic series)
binding signal [5]: 7.2 upbm affinity estimate (log intensity, higher = more binding, comparable within an allelic series)
binding signal [20]: 10.3 upbm affinity estimate (log intensity, higher = more binding, comparable within an allelic series)
binding signal [21]: 9.6 upbm affinity estimate (log intensity, higher = more binding, comparable within an allelic series)
binding signal [22]: 9.14 upbm affinity estimate (log intensity, higher = more binding, comparable within an allelic series)
binding signal [23]: 9.16 upbm affinity estimate (log intensity, higher = more binding, comparable within an allelic series)
binding signal [24]: 9.13 upbm affinity estimate (log intensity, higher = more binding, comparable within an allelic series)
binding signal [25]: 9.62 upbm affinity estimate (log intensity, higher = more binding, comparable within an allelic series)
binding signal [26]: 10.5 upbm affinity estimate (log intensity, higher = more binding, comparable within an allelic series)
binding signal [27]: 7.46 upbm affinity estimate (log intensity, higher = more binding, comparable within an allelic series)

GAATTACA
binding signal [1]: 9.41 upbm affinity estimate (log intensity, higher = more binding, comparable within an allelic series)

AATCGGTA
binding signal [1]: 8.66 upbm affinity estimate (log intensity, higher = more binding, comparable within an allelic series)

GCCGGGCA
binding signal [1]: 7.25 upbm affinity estimate (log intensity, higher = more binding, comparable within an allelic series)
binding signal [2]: 8.48 upbm affinity estimate (log intensity, higher = more binding, comparable within an allelic series)
binding signal [4]: 8.45 upbm affinity estimate (log intensity, higher = more binding, comparable within an allelic series)
binding signal [5]: 7.18 upbm affinity estimate (log intensity, higher = more binding, comparable within an allelic series)
binding signal [7]: 8.59 upbm affinity estimate (log intensity, higher = more binding, comparable within an allelic series)
binding signal [28]: 10.6 upbm affinity estimate (log intensity, higher = more binding, comparable within an allelic series)
binding signal [29]: 10.6 upbm affinity estimate (log intensity, higher = more binding, comparable within an allelic series)

GCGCCCCC
binding signal [1]: 7.04 upbm affinity estimate (log intensity, higher = more binding, comparable within an allelic series)
binding signal [30]: 8.12 upbm affinity estimate (log intensity, higher = more binding, comparable within an allelic series)
binding signal [31]: 8.12 upbm affinity estimate (log intensity, higher = more binding, comparable within an allelic series)
binding signal [32]: 8.12 upbm affinity estimate (log intensity, higher = more binding, comparable within an allelic series)
binding signal [33]: 8.06 upbm affinity estimate (log intensity, higher = more binding, comparable within an allelic series)
binding signal [34]: 8.14 upbm affinity estimate (log intensity, higher = more binding, comparable within an allelic series)
binding signal [5]: 7.07 upbm affinity estimate (log intensity, higher = more binding, comparable within an allelic series)

CCCCGGGA
binding signal [1]: 7.25 upbm affinity estimate (log intensity, higher = more binding, comparable within an allelic series)
binding signal [35]: 9.71 upbm affinity estimate (log intensity, higher = more binding, comparable within an allelic series)
binding signal [36]: 9.86 upbm affinity estimate (log intensity, higher = more binding, comparable within an allelic series)
binding signal [5]: 7.27 upbm affinity estimate (log intensity, higher = more binding, comparable within an allelic series)
binding signal [37]: 9.8 upbm affinity estimate (log intensity, higher = more binding, comparable within an allelic series)
binding signal [38]: 9.99 upbm affinity estimate (log intensity, higher = more binding, comparable within an allelic series)

CGCAGTGC
binding signal [1]: 7.16 upbm affinity estimate (log intensity, higher = more binding, comparable within an allelic series)
binding signal [39]: 9.74 upbm affinity estimate (log intensity, higher = more binding, comparable within an allelic series)
binding signal [40]: 9.67 upbm affinity estimate (log intensity, higher = more binding, comparable within an allelic series)
binding signal [5]: 7.23 upbm affinity estimate (log intensity, higher = more binding, comparable within an allelic series)
binding signal [41]: 9.78 upbm affinity estimate (log intensity, higher = more binding, comparable within an allelic series)
binding signal [42]: 9.73 upbm affinity estimate (log intensity, higher = more binding, comparable within an allelic series)

CGGATTAG
binding signal [1]: 8.9 upbm affinity estimate (log intensity, higher = more binding, comparable within an allelic series)
binding signal [43]: 13.6 upbm affinity estimate (log intensity, higher = more binding, comparable within an allelic series)
binding signal [44]: 13.7 upbm affinity estimate (log intensity, higher = more binding, comparable within an allelic series)
binding signal [45]: 13.2 upbm affinity estimate (log intensity, higher = more binding, comparable within an allelic series)
binding signal [46]: 13.4 upbm affinity estimate (log intensity, higher = more binding, comparable within an allelic series)

CAGGGAGG
binding signal [1]: 6.88 upbm affinity estimate (log intensity, higher = more binding, comparable within an allelic series)
binding signal [35]: 9.65 upbm affinity estimate (log intensity, higher = more binding, comparable within an allelic series)
binding signal [47]: 8.81 upbm affinity estimate (log intensity, higher = more binding, comparable within an allelic series)
binding signal [36]: 9.79 upbm affinity estimate (log intensity, higher = more binding, comparable within an allelic series)
binding signal [5]: 7 upbm affinity estimate (log intensity, higher = more binding, comparable within an allelic series)
binding signal [37]: 9.91 upbm affinity estimate (log intensity, higher = more binding, comparable within an allelic series)
binding signal [38]: 9.86 upbm affinity estimate (log intensity, higher = more binding, comparable within an allelic series)
binding signal [48]: 8.85 upbm affinity estimate (log intensity, higher = more binding, comparable within an allelic series)
